CPE inhibition data for 58 compounds are collected here from PubChem BioAssay AID651640 (Broad Institute, 2012).

Screen size: about 350,000 compounds; about 6,000 (1.7%) were called active. Inconclusive results (about 5%) are left out. This is one part of a sample in which actives are shown more often than they occur. No stated cut-off is given here; in the data, active means CPE inhibition above about 20% (passing the limit was not always enough); inconclusive means no clear call, values can overlap the other calls; tested in BHK-21 cells.

This assay is described as follows: protection of cells from dengue 2 killing – plate reader, single concentration, primary screen (AID 651640).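 Further: 0% = median of neutral control wells and 100% = median of positive control wells.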 Particulars: DENV2-infected cells, cytopathic effect rescue, at 9.99 µM, hits give high values. For orientation: Cytopathic effects are the visible damage that an infection or toxin causes in cultured cells.
Consider `Cc1ccccc1C(=O)O`, for which the CPE inhibition is 0.715% (inactive).
Regarding `COC(=O)c1ccc(NC(=O)CSc2nc(N)c(NC(=O)c3ccc(Br)o3)c(=O)[nH]2)cc1`, the CPE inhibition is -4.82% (inactive).
Take `C[C@@H](NC(=O)C[C@@H]1CC[C@@H](NC(=O)C2CCOCC2)[C@@H](CO)O1)c1ccccc1`: the CPE inhibition was 11.3% (inactive).
The value for `OC[C@H]1[C@H](c2ccc(-c3cccc(F)c3)cc2)[C@@H]2CN(Cc3cncnc3)CCCCN12` was 58.8% (active); that for `O=C1CC2(CCN(C(=O)COc3ccc(F)cc3)CC2)Oc2ccccc21` was 29.9% (active).
The value for `Cc1ccc(S(=O)(=O)N(C)C[C@H]2OCCCC[C@@H](C)Oc3ccc(NS(C)(=O)=O)cc3C(=O)N([C@H](C)CO)C[C@@H]2C)cc1` was 24.2% (active).
To `COc1ccc2c3c(n(C)c2c1)[C@H](CO)N(C(=O)CC1CC1)CC31CCN(Cc2nccs2)CC1` belongs -5.74% (inactive); to `CCN1CCN(CC(=O)c2cc(OC)c(OC)c(OC)c2)CC1`, -1.76% (inactive).
Regarding `CCCCN1CC(C)(C)[C@H](CC(=O)Nc2ccc(Br)cc2)C1=O`, the CPE inhibition was 6.43% (inactive).
To `C[C@H]1COC(=O)[C@H](CC(=O)OC(C)(C)C)C/C=C\C[C@@H](CC(=O)N[C@H](CO)Cc2ccccc2)C(=O)N1` belongs 15.2% (inactive); to `Cc1noc(C)c1S(=O)(=O)Nc1ccc2c(c1)C(=O)N([C@H](C)CO)C[C@H](C)[C@H](CN(C)S(C)(=O)=O)OCCCC[C@H](C)O2`, -2.38% (inactive).
To `O=C(C1CCN(S(=O)(=O)c2ccc(Br)s2)CC1)N1CCN(C2CCCCC2)CC1` belongs 66.2% (active).
The value for `COc1cccc(S(=O)(=O)N2CC3(CCN(C)CC3)c3c(n(C)c4cc(OC)ccc34)[C@H]2CO)c1` was 3.74% (inactive); that for `CC1(Cc2cccc(C#N)c2)C(=O)Nc2ccc(-c3cccc(C(F)(F)F)c3)cc21` (stereo not drawn) was 94.5% (active).
Turning to `O=C(N/N=C/c1ccccn1)c1ccc(S(=O)(=O)N2CCCCCC2)cc1`, the CPE inhibition is 0.844% (inactive).
With `CO[C@H]1CN(C)C(=O)c2cc(NS(C)(=O)=O)ccc2OC[C@H](C)N(C(=O)C2CCCC2)C[C@H]1C`, the CPE inhibition is -6.55% (inactive).
In the case of `CCCNC(=O)N1CC2(C1)[C@H](c1ccccc1)[C@@H](CO)N2C(=O)C1CC1`, the CPE inhibition was 16.7% (inactive).
To `CO[C@@H]1CN(C)C(=O)c2cc(NC(=O)C3CC3)ccc2OC[C@H](C)N(C(=O)c2ccccc2F)C[C@H]1C` belongs -0.841% (inactive); to `C[C@@H]1CCCCO[C@H](CN(C)S(=O)(=O)c2cn(C)cn2)[C@@H](C)CN([C@@H](C)CO)C(=O)c2cc(NC(=O)c3ccncc3)ccc2O1`, 1.9% (inactive).
For `O=C(CSc1nc2ccccc2c(=O)n1-c1ccccc1F)N1CCOCC1`, the CPE inhibition was 3.85% (inactive).
To `CCOC(=O)[C@]12CCC=C1N(Cc1ccccc1)C(=O)[C@H](CC(=O)N1CCCC1)C2` belongs 29.8% (active).
In the case of `COc1ccc2c3c(n(C)c2c1)[C@@H](CO)N(C)CC31CN(CC2CC2)C1`, the CPE inhibition was -0.913% (inactive).
To `CS(=O)(=O)N1CC2(C1)[C@H](c1ccccc1)[C@@H](CO)N2C(=O)c1ccccc1` belongs 0.143% (inactive).
Consider `COc1ccc(CC(=O)Nc2nc(-c3ccc(F)c(F)c3)cs2)cc1OC`, for which the CPE inhibition is -4.33% (inactive).
`COc1cccc(-c2ccc3n(c2=O)C[C@@H]2[C@@H](CO)[C@H](C(=O)NCC4CC4)N(C(=O)NC(C)C)[C@H]32)c1`: the CPE inhibition was 13.2% (inactive).
The value for `CN1c2ccc(-c3cccc(C#N)c3)cc2[C@@H]2[C@@H](CCN2C(=O)NC2CCCCC2)[C@@H]1CO` was -19.7% (inactive); that for `N#C[C@@H]1[C@H](c2ccccc2-c2ccc(F)cc2)[C@@H](CO)N1c1ncc(-c2ccccc2)s1` was 0.494% (inactive).
To `C[C@H]1CN([C@@H](C)CO)C(=O)c2cccc(NS(=O)(=O)c3ccc(F)cc3)c2O[C@@H]1CN(C)Cc1ccncc1` belongs 0.612% (inactive); to `O=C(N[C@H]1CC[C@H](CCNS(=O)(=O)c2ccc(F)cc2)O[C@H]1CO)C1CCC1`, 0.0715% (inactive).
The value for `O=C(Nc1ccccc1)N[C@@H]1CC[C@H](CCn2cc(-c3ccccc3F)nn2)O[C@@H]1CO` was 10.9% (inactive).
Turning to `COc1cccc(NC(=O)CN(C)C(=O)CSC(=S)N2CCCC2)c1`, the CPE inhibition is 31.4% (active).
Take `CC(=O)Nc1ccc2c(c1)C(=O)N(C)[C@@H]1CC[C@@H](CC(=O)NCC3CCCCC3)O[C@@H]1CO2`: the CPE inhibition is -1.94% (inactive).
The value for `C=C[C@H](OC)[C@@H](O)c1ccc(OC)c(O)c1` was -1.37% (inactive); that for `COc1cc(CN2CC3(CN(S(=O)(=O)c4cn(C)cn4)C3)c3c(n(C)c4cc(OC)ccc34)[C@H]2CO)cc(OC)c1` was 58.8% (active); that for `Cc1cccc(C)c1OCCN1CCOCC1` was 5.93% (inactive).
The value for `C/C=C/c1ccc2c(c1)O[C@@H](CN(C)S(=O)(=O)c1ccc(F)cc1)[C@@H](C)CN([C@H](C)CO)S2(=O)=O` was 1.09% (inactive); that for `COc1cccc(S(=O)(=O)N(C)C[C@@H]2Oc3cc(C4=CCCCC4)ccc3S(=O)(=O)N([C@H](C)CO)C[C@H]2C)c1` was 2.02% (inactive).
As for `C[C@H](CO)N1C[C@H](C)[C@@H](CN(C)C(=O)Nc2ccc3c(c2)OCO3)Oc2ccc(NC(=O)NC3CCCCC3)cc2CC1=O`, the CPE inhibition was 9.47% (inactive).
`COCC(=O)Nc1ccc2c(c1)C(=O)N(C)C[C@@H](OC)[C@@H](C)CN(C(=O)c1ccccc1)[C@@H](C)CO2`: the CPE inhibition is 0.375% (inactive).
As to `CCCN(C)C[C@H]1Oc2ncc(-c3ccccc3OC)cc2C(=O)N([C@H](C)CO)C[C@@H]1C`, the CPE inhibition is 14.5% (inactive).
Take `COC(=O)[C@]12CCCCC=C1N(Cc1ccc3c(c1)OCO3)C(=O)[C@H](CC(=O)N1CCOCC1)C2`: the CPE inhibition is 8.62% (inactive).
On to `CCC(=O)Nc1ccc2c(c1)C(=O)N(C)C[C@H](OC)[C@@H](C)CN(Cc1cccnc1)[C@H](C)CO2`, for which the CPE inhibition is 3.46% (inactive).
As for `CC(=O)N(C)C[C@@H]1Oc2ncc(C#CCc3ccccc3)cc2C(=O)N([C@H](C)CO)C[C@H]1C`, the CPE inhibition was 13.5% (inactive).
`COc1ccc(CN(C)C[C@H]2OCCCC[C@H](C)Oc3ccc(NC(=O)Nc4ccc5c(c4)OCO5)cc3C(=O)N([C@H](C)CO)C[C@@H]2C)cc1`: the CPE inhibition is -3.02% (inactive).
The value for `C[C@H](CO)N1C[C@H](C)[C@@H](CN(C)C(=O)Nc2ccc3c(c2)OCO3)OCCCC[C@H](C)Oc2ccc(NC(=O)Nc3ccc4c(c3)OCO4)cc2C1=O` was 0.76% (inactive).
With `CC(C)NC(=O)N(C)C[C@H]1OCCCC[C@H](C)Oc2ccc(NS(=O)(=O)c3cccs3)cc2C(=O)N([C@H](C)CO)C[C@@H]1C`, the CPE inhibition was -5.44% (inactive).
To `O=C(C[C@@H]1C[C@@H]2c3cc(NS(=O)(=O)c4ccccc4)ccc3O[C@@H]2[C@@H](CO)O1)NC1CCCCC1` belongs 9.22% (inactive).
The value for `CC(C)CC#Cc1ccc2c(c1)O[C@H](CN(C)C(=O)Cc1cccnc1)[C@H](C)CN([C@@H](C)CO)S2(=O)=O` was -0.534% (inactive); that for `COC(=O)C1=C(C)N(Cc2ccc(C(F)(F)F)cc2)C(=NCc2ccccc2)NC1c1ccccc1C(F)(F)F` (stereo not drawn) was 16% (inactive); that for `C[C@@H]1CCCCO[C@H](CN(C)C(=O)Cc2ccccc2)[C@H](C)CN([C@@H](C)CO)C(=O)c2cc(NS(=O)(=O)c3ccc(F)cc3)ccc2O1` was -10.6% (inactive).
The value for `COc1ccccc1NC(=O)N1C[C@H]2[C@@H](c3ccccc31)[C@H](CO)N2Cc1ccc2c(c1)OCO2` was 55.6% (active).
For `COc1ccc(-c2ccccc2[C@H]2[C@@H](CO)N(C(=O)C3CCC3)[C@H]2C#N)cc1`, the CPE inhibition is 70.3% (active).
The value for `COC(=O)C[C@@H]1CC[C@@H]2[C@H](COc3ccc(NS(=O)(=O)c4ccccc4F)cc3C(=O)N2C)O1` was 1.86% (inactive); that for `CCC(=O)N(C)C[C@@H]1Oc2cc(-c3ccc(OC)cc3)ccc2S(=O)(=O)N([C@@H](C)CO)C[C@H]1C` was -4.79% (inactive); that for `CCCCCCNC(=O)O[C@]12C[C@@H](C(=O)OC)[C@@H](C(=O)OC)C[C@@]1(O)CN(S(=O)(=O)c1ccc(C)cc1)C2` was -1.36% (inactive).
On to `CCc1cnc(N2[C@H](C#N)[C@H](c3ccc(C4=CCCC4)cc3)[C@@H]2CO)s1`, for which the CPE inhibition was 42.6% (active).
In the case of `COc1ccc(CNC(=O)COC(=O)CCS(=O)(=O)c2ccc(C)cc2)cc1OC`, the CPE inhibition was -2.46% (inactive).
For `C/C=C/c1cnc2c(c1)C(=O)N([C@H](C)CO)C[C@H](C)[C@H](CN(C)C(=O)c1cccc(F)c1)O2`, the CPE inhibition is -1% (inactive).
